This note sets out measurements from ChEMBL document CHEMBL3988442, “University of Dundee, Small-Polar-MMV Screening Library” (2021).

Common to all, as to parameters: scale not given: direction of the effect not stated beside the values
In experiment [1] the target is Protein translocase subunit SecA (Escherichia coli (strain K12)) (UniProt P10408). The experiment is described as follows: Assay to Identify E. coli SecA ATPase Inhibitors. Particulars: 30 µM. The class given is functional.
Experiment [2] deals with T1, Ubiquitin-activating enzyme e1, putative (Leishmania donovani (strain BPK282A1)) (UniProt E9BSI1).
T1 sequence (whole entry): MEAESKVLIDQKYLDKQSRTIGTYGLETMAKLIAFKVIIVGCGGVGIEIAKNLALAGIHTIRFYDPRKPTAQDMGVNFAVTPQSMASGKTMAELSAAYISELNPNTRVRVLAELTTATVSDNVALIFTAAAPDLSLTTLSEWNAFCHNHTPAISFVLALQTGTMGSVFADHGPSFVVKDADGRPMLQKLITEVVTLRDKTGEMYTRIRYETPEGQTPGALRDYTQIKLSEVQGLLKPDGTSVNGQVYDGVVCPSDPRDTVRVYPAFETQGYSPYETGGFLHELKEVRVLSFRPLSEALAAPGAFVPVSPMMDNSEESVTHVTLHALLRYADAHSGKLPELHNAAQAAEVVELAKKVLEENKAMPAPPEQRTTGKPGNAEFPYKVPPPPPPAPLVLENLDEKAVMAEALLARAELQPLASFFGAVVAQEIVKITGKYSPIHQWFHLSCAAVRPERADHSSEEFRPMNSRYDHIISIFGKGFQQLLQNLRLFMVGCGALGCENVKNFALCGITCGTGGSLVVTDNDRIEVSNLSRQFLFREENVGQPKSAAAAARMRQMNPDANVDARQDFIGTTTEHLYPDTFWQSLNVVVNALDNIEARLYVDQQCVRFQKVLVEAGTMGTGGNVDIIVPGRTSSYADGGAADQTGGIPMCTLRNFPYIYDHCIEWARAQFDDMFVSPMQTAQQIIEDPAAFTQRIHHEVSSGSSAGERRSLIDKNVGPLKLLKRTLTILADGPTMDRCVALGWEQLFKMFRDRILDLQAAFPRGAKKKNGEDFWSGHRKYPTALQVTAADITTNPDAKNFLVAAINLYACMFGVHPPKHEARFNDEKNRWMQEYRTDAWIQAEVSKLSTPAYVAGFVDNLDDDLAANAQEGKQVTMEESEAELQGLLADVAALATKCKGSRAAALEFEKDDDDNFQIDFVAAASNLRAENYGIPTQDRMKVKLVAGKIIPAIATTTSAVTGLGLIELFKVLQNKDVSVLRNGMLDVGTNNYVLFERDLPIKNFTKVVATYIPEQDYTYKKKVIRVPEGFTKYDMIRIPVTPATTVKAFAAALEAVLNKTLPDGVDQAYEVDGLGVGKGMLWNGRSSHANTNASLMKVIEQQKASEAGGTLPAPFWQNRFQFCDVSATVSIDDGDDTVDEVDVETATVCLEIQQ
In words: Leishmania donovani Ubiquitin Activating Enzyme (LdE1). Particulars: 30 µM. The class given is functional.

The target of experiment [3] is Sialic acid-binding Ig-like lectin 9 (Homo sapiens) (UniProt Q9Y336). The experiment is described as follows: Hs-Siglec9 ALPHAscreen SOP 20170721. Conditions: 10 µM. (In general: In Alpha technology, singlet oxygen from a donor bead excites a nearby acceptor bead.)
Chain of Sialic acid-binding Ig-like lectin 9 (Homo sapiens) (Q9Y336 whole entry): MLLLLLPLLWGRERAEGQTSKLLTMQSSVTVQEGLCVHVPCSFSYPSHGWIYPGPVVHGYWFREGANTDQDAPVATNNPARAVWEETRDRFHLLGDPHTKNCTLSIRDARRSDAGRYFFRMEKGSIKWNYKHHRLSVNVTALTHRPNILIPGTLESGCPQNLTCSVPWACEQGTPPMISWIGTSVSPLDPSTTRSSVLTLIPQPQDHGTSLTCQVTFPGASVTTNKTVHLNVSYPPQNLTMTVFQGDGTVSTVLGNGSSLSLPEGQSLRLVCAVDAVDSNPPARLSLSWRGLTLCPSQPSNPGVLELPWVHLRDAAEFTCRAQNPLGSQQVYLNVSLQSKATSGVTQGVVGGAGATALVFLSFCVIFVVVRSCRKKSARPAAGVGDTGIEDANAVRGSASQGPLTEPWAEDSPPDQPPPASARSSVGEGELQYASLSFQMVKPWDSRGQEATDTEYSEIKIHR
Another experiment has as its system Trypanosoma cruzi. In words: Trypanosoma cruzi phosphomannomutase and mannose-1-phosphate guanylyltransferase assay. The class given is functional. Conditions: 10 µM.
Experiment [4] addresses T2, Arginase-2, mitochondrial (Homo sapiens) (UniProt P78540).
T2 sequence (whole entry): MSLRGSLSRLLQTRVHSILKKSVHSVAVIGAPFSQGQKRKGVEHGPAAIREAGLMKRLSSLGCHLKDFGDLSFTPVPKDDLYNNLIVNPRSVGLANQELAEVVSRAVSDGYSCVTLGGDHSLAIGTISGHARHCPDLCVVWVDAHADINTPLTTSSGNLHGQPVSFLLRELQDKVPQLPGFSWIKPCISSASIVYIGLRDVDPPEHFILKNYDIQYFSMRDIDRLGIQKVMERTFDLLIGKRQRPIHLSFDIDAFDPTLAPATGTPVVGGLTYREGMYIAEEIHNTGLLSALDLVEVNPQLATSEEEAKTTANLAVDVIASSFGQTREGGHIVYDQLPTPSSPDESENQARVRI
The experiment is described as follows: in vitro enzyme assay to detect the production of urea directly proportional to the activity of Arginase II. Further: in the data most compounds retested in dose-response had high values. Conditions: 33.3 µM. The class given is functional.

Experiment [5] concerns the target T3, Proteasome subunit beta (Trypanosoma cruzi) (UniProt O96673).
T3 sequence (whole entry): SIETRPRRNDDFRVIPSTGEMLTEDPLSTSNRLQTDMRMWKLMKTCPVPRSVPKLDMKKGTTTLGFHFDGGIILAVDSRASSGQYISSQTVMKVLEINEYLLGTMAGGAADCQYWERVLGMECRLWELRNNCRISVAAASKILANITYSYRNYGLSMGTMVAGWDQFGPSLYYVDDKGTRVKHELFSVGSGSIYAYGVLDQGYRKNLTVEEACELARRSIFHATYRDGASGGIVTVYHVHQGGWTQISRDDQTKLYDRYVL
In words: Trypanosoma cruzi proteasome chymotrypsin-like activity (TcProtChymo) assay. Further: in the data most compounds retested in dose-response had high values. Particulars: 9.37 µM. In kind it is functional.

The species named for another experiment is Homo sapiens. The experiment is described as follows: To identify inhibition of the IFN signalling (Jak-Stat) pathway via expression of an eGFP reporter gene under the control of an IFN-stimulated response element (ISRE) containing MxA promoter. The class given is functional. Particulars: 30 µM.
Experiment [6] concerns the target T4, Tyrosyl-tRNA synthetase, putative (Trypanosoma cruzi (strain CL Brener)) (UniProt Q4DSP6).
T4 sequence (whole entry): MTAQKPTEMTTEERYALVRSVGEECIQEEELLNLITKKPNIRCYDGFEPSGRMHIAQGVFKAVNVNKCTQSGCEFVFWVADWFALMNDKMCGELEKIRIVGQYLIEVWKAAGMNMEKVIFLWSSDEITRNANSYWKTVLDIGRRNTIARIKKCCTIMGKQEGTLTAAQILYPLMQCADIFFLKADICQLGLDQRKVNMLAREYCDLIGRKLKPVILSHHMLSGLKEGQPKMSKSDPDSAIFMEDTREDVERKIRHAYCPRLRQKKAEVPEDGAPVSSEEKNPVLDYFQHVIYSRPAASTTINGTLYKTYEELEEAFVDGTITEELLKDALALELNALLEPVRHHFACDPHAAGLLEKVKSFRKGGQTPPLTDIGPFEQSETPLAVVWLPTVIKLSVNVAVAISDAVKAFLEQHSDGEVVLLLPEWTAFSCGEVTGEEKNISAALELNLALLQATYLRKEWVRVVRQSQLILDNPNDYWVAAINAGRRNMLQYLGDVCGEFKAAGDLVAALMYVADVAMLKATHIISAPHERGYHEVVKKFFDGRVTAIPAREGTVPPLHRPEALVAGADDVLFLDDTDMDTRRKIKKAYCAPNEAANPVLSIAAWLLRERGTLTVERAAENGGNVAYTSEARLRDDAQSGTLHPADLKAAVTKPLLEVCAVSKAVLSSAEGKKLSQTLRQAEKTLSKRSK
In words: Trypanosoma cruzi tyrosyl tRNA synthetase (TcYRS) _High Tyrosine SOP. Further: in the data most compounds retested in dose-response had high values. The class given is functional. Conditions: 30 µM.

Experiment [7] deals with T4, Tyrosyl-tRNA synthetase, putative (Trypanosoma cruzi (strain CL Brener)). The experiment is described as follows: Trypanosoma cruzi tyrosyl tRNA synthetase (TcYRS) SOP. Particulars: 30 µM. In kind it is functional.
For experiment [8], the target named is Chromo domain-containing protein 1 (Saccharomyces cerevisiae (strain ATCC 204508 / S288c) (Baker's yeast)) (UniProt P32657). The experiment is described as follows: ScCHD-1 Enzyme Inhibition Assay. Further: in the data most compounds retested in dose-response had high values. In kind it is functional. Particulars: 30 µM.
Chain of Chromo domain-containing protein 1 (Saccharomyces cerevisiae (strain ATCC 204508 / S288c) (Baker's yeast)) (P32657 whole entry, the tested form may be a part): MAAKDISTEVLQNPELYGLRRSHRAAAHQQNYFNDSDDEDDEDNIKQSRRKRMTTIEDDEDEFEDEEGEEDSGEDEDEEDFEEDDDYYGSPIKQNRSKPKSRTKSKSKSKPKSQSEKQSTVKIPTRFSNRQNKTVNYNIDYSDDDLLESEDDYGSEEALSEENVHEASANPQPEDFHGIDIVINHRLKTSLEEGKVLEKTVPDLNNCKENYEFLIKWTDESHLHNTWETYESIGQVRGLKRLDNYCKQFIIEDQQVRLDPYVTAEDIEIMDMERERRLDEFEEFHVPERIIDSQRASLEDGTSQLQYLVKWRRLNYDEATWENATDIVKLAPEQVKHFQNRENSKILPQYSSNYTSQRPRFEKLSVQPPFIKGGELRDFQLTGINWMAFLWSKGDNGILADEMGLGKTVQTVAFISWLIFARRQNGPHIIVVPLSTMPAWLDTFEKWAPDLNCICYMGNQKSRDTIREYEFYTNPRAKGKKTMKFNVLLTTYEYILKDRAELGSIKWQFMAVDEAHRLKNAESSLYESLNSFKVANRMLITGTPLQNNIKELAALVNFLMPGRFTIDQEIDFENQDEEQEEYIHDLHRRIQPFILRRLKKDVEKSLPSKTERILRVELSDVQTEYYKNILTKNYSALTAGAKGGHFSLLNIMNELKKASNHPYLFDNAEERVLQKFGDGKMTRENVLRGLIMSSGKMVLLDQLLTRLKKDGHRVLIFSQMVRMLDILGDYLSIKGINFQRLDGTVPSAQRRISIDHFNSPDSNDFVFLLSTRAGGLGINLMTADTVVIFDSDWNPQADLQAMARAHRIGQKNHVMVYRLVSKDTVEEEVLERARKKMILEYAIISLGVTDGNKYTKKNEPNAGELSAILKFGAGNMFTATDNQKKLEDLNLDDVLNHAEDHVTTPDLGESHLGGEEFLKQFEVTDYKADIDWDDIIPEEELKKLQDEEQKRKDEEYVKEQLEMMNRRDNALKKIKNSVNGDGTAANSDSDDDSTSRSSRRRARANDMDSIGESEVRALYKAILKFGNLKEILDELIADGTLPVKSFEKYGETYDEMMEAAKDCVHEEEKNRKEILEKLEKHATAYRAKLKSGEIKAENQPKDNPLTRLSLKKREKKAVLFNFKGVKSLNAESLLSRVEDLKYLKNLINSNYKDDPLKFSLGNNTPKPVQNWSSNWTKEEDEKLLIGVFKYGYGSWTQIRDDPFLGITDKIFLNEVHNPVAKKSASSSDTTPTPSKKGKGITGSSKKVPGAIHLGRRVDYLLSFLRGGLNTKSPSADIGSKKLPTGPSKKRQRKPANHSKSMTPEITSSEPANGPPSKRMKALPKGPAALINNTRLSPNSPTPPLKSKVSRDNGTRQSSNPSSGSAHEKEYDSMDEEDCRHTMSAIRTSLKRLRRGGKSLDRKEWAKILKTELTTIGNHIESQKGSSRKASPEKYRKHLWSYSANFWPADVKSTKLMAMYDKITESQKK

For part of these data: Results with a measured potency or affinity are listed apart.

Chain of Protein translocase subunit SecA (Escherichia coli (strain K12)) (P10408 whole entry): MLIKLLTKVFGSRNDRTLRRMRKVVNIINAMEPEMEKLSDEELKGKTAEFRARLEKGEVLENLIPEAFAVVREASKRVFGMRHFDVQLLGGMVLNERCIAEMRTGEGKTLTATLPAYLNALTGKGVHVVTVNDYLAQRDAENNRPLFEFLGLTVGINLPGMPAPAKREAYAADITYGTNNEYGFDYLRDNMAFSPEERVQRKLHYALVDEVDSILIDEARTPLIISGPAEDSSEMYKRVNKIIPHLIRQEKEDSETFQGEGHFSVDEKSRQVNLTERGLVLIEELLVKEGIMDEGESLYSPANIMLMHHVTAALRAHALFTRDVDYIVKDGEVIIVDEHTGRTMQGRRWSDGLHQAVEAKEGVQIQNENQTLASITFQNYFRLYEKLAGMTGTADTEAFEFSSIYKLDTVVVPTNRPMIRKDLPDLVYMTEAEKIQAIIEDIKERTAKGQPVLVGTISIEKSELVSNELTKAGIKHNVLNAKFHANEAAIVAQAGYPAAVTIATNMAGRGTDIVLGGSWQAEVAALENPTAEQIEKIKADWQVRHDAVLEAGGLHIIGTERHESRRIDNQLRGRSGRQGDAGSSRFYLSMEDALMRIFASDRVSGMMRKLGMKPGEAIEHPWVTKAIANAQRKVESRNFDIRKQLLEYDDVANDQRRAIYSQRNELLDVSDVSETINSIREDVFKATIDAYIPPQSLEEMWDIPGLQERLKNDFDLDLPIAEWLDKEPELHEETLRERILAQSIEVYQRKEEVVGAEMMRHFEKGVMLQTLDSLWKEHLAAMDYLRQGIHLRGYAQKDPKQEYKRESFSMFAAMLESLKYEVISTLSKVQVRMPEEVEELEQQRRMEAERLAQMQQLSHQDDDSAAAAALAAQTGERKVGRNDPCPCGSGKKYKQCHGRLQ

In the case of `Cc1cnn(C(C)C2CC2)c1NC(=O)c1cnccn1` (stereo not given), the Percent Effect was -5.04% in experiment [1]; 0% in experiment [2]; 0.592% in [3]; 1.07% in the experiment with Trypanosoma cruzi; 0.35% in [4]; -1.03% in experiment [5]. Moreover, the Percent Effect in the experiment listed under Homo sapiens is 16.7%; in [6] it was 1.6%; in [7], 4.88%; in [8], 2.37%.

Turning to `Cc1ccc(CC(=O)N2CCc3nnc(N(C)C)cc3C2)cn1`, the Percent Effect was 0.88% in experiment [1]; 20.5% in [2]; -4.67% in experiment [3]; -0.469% in the experiment on Trypanosoma cruzi; 2.05% in experiment [4]; 13.6% in [5]. For the same compound, the Percent Effect was 16.2% in the experiment filed under Homo sapiens, 6.22% in experiment [6], 10.8% in [7] and -4.95% in [8].

`Cc1ccc(OCCC(=O)N2CCN(c3cnccn3)CC2)cc1C`: the Percent Effect in experiment [1] is 1.26%; in experiment [2], 13%; in experiment [3] it was -2.1%; in the experiment with Trypanosoma cruzi, -5.78%; in experiment [4], 3.48%; in experiment [5], 14.9%. Moreover, the Percent Effect is 16.1% in the experiment filed under Homo sapiens, 6.86% in [6], 18.8% in experiment [7] and -6.5% in experiment [8].

In the case of `CCC(=O)N(C)CC(=O)Nc1ccc(Br)cn1`, the Percent Effect in experiment [1] is -6.29%; in experiment [2] it was 2.67%; in experiment [3], 0.577%; with Trypanosoma cruzi, -4.22%; in experiment [4], 1.77%; in experiment [5], 6.87%. Besides, the Percent Effect in the experiment filed under Homo sapiens is 8.04%; in experiment [6], -0.526%; in experiment [7], 2.56%; in experiment [8], -5.17%.

As to `COCCC(=O)N1CCC2(CC1)CC(c1ccccc1)CN(C)C2` (stereo not given), the Percent Effect in [1] is -6.06%; in [2] it was 5.41%; in [3], 7.24%; with Trypanosoma cruzi it was 2.42%; in experiment [4], 1.75%; in experiment [5] it was 18.7%. Besides, the Percent Effect was -4.11% in the experiment filed under Homo sapiens, 4.79% in experiment [6], 12.2% in [7] and -5.37% in [8].

Take `Cc1cc(-c2nn(C)c(Cl)c2CN2CCOCC2CC(=O)O)no1` (stereo not given): the Percent Effect in experiment [1] is -6.59%; in [2], 10.8%; in experiment [3], 10.3%; with Trypanosoma cruzi it was 5.92%; in [4], 15.7%; in experiment [5], 12.2%. Besides, the Percent Effect in the experiment filed under Homo sapiens was 22.2%; in [6] it was 7.98%; in [7], 12.2%; in experiment [8], -0.504%.

On to `O=C(NCCC1=CCCCC1)C1CCN(c2ccc3nncn3n2)CC1`, for which the Percent Effect in experiment [1] is -2.89%; in experiment [2] it was 10.8%; in experiment [3] it was -2.17%; with Trypanosoma cruzi it was -0.485%; in experiment [4] it was -2.45%; in [5] it was 11.1%. Also, the Percent Effect in the experiment listed under Homo sapiens turned out to be 28.5%; in [6], 4.79%; in [7] it was 14.6%; in experiment [8] it was 2.87%.

With `CC(C)N1CCN(C(=O)Nc2cnn(CC(N)=O)c2)CC1`, the Percent Effect was -3.33% in experiment [1]; 17.9% in experiment [2]; -17.7% in experiment [3]; 9.67% in the experiment on Trypanosoma cruzi; 0% in experiment [4]; 11.7% in experiment [5]. Further, the Percent Effect in the experiment filed under Homo sapiens was 5.26%; in [6], -3.35%; in experiment [7] it was 22.9%; in experiment [8], -6.52%.

As for `Cc1nc(C)n(CC2CCCN2Cc2cn3c(C)cccc3n2)n1` (stereo not given), the Percent Effect is -1.02% in [1]; 2.67% in [2]; 7.22% in [3]; 4.62% in the experiment on Trypanosoma cruzi; 2.66% in [4]; 8.4% in experiment [5]. In addition, the Percent Effect is -19.9% in the experiment filed under Homo sapiens, 1.58% in experiment [6], 5.13% in [7] and -11.6% in experiment [8].

As to `COc1ccccc1NC(=O)CSC1CCc2ccccc2NC1=O` (stereo not given), the Percent Effect in [1] is -4.52%; in experiment [2], 13.5%; in [3], 8.46%; with Trypanosoma cruzi it was 4.17%; in experiment [4] it was 17.1%; in [5] it was 18.3%. Also, the Percent Effect in the experiment listed under Homo sapiens is 13%; in experiment [6], 5.85%; in [7], 17.1%; in [8], -4.97%.

As to `CN(C)[C@@H]1CN(Cc2ccco2)C[C@@H]2CCCO[C@@H]21`, the Percent Effect in experiment [1] was -2.22%; in [2], 6.49%; in experiment [3], -4.86%; in the experiment with Trypanosoma cruzi, -5.16%; in experiment [4], -1.22%; in experiment [5], 9.27%. Moreover, the Percent Effect in the experiment filed under Homo sapiens is 3.2%; in experiment [6] it was -0.526%; in [7], 7.69%; in experiment [8], -3.13%.

Regarding `CCN(C)c1ncnc2c1CCN(Cc1ccc(OC)cc1)CC2`, the Percent Effect in experiment [1] is -4.72%; in [2], 6.49%; in [3], -9.08%; with Trypanosoma cruzi, -2.04%; in experiment [4], 2.43%; in experiment [5], 13.5%. Besides, the Percent Effect was 25.4% in the experiment filed under Homo sapiens, 0.526% in experiment [6], 7.69% in experiment [7] and -4.67% in experiment [8].
